Source: PubChem BioAssay (National Center for Advancing Translational Sciences (NCATS))
In the library only some 19% were active in any assay of this set; here they are far more common.
DT40 TDP1 CPT = qHTS for Inhibitors of human tyrosyl-DNA phosphodiesterase 1 (TDP1): qHTS in cells in presence of CPT. actives 12% (n = 420,000). Potency, µM (highest dose often 46.2 µM), hits mostly inhibitors. chicken DT40 Tdp1-/-;hTDP1 cells + 20 nM CPT, ATP luminescence, 48 h. AID 686979, 2013; also: nearly all actives have a fitted effect of over 55% in size
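Cell growth measured by CellTiter-Glo luminescence after a minimum 48 h, 37 C compound exposure with 20 nM CPT in Tdp1-knockout DT40 cells stably expressing hTDP1, seeded 400/well; qHTS titration format.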
IL-1B inflam inh = qHTS for Inhibitors of Inflammasome Signaling: IL-1-beta AlphaLISA Primary Screen; THP-1 LPS/ATP IL-1B secretion, AlphaLISA, 16 h; stronger effect = lower value; activity change, % at 57.5 µM; actives 4.7% (n = 360,000); AID 743279, 2014; in the data active = activity change below about -50%; inconclusive = mostly about -30% to -49%
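Secreted IL-1B measured by AlphaLISA bead assay after 16 h compound exposure of THP-1 cells; compounds (final up to 57.5 uM) added 1 h before LPS (250 ng/mL) and ATP (1.25 mM) stimulation; lower signal means less secretion.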
HT1080 IDH1KD tx = qHTS for induction of synthetic lethality in tumor cells producing 2HG: qHTS for the HT-1080-IDH1KD cell line. HT-1080 IDH1 knockdown viability, ATP luminescence, 48 h. Potency, µM (doses to about 46.1 µM), actives largely listed as cytotoxic. actives 2% (n = 360,000)
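Knockdown cells (IDH1KD HT-1080) received compounds 2 h after plating at 750 cells/well and were kept 48 h at 37 °C in 5% FBS RPMI. A CellTiter-Glo luminescence read gave % activity for curve fitting.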
HT1080NT lethal = qHTS for induction of synthetic lethality in tumor cells producing 2HG: qHTS for the HT-1080-NT fibrosarcoma cell line; actives 1.6% (n = 360,000); Potency, µM (series often up to 46.1 µM), usual class: cytotoxic; HT-1080-NT fibrosarcoma viability, CellTiter-Glo ATP luminescence, 48 h;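 also: NT is the 2HG producing partner of a matched IDH1 knockdown line; nearly all actives have a fitted effect of over 55% in size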
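HT-1080-NT; 750 cells/well; 5% FBS RPMI; 48 h compound, 37 degrees C; CellTiter-Glo luminescence; curve fitting and curve-class assignment.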
TDP1 cell noCPT = qHTS for Inhibitors of human tyrosyl-DNA phosphodiesterase 1 (TDP1): qHTS in cells in absence of CPT. DT40 Tdp1-/- hTDP1 cells, no CPT, ATP luminescence, 48 h. Potency, µM (top dose mostly 46.2 µM), usual class: inhibitors. actives 15% (n = 420,000); also: nearly all actives have a fitted effect of over 55% in size
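Luminescent ATP content (CellTiter-Glo) served as the growth readout. Knockout chicken DT40 cells expressing human TDP1 were exposed to compounds without camptothecin for a minimum 48 hr at 37 °C.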
A number is an active result; 0 = inactive; ? = inconclusive; - = no result shown. Unless noted, calls follow the shape of the dose curve; as a rule, active = well fitted curve in the direction sought with a large enough effect; inconclusive = small, poorly fitted or top-dose-only effect, or another doubt; inactive = no such curve, though single readings can be large; an effect the other way counts as inactive or inconclusive.

SMILES	DT40 TDP1 CPT	IL-1B inflam inh	HT1080 IDH1KD tx	HT1080NT lethal	TDP1 cell noCPT
Cc1ccc(C)c(N2CCN(C(=O)CCc3nc(-c4ccccc4C(F)(F)F)no3)CC2)c1	?	?	0	0	?
COc1cc(C(C)=O)ccc1COc1ccc(C(=O)O)cc1OC	0	0	0	0	0
CCN(Cc1ccccc1)S(=O)(=O)c1ccc(C(=O)Nc2nnc(-c3ccccc3OC)o2)cc1	12µM	0	0	0	8.2µM
COc1ccc(Cn2nc(C)n(N(C)c3ncc(C(F)(F)F)cc3Cl)c2=O)cc1	16.4µM	0	0	0	9.2µM
Cc1cccc(S(=O)(=O)NC2CCCCCCC2)c1	21µM	0	0	0	?
CCCC(=O)Nc1cc(-c2nnc3c4ccccc4c(C)nn23)ccc1C	0	-	-	-	0
O=C(Nc1ccccc1F)C(Cc1ccccc1)n1cccc1 (stereo not drawn)	?	-	-	-	15µM
CCOC(=O)c1nc(C)n(-c2cc(Cl)ccc2Cl)n1	0	0	0	0	0
COC(=O)c1ccc2c(c1)N(Cc1nc(-c3ccc(Cl)cc3)oc1C)C(=O)C1CCCN21 (stereo not drawn)	21µM	0	0	0	?
Cc1cc(NC(=O)c2cc([N+](=O)[O-])cc([N+](=O)[O-])c2C)no1	0	0	0	0	0
Cc1nc(-c2ccc(F)cc2)c(CC(=O)N2CCN(S(=O)(=O)c3cccc(F)c3)CC2)s1	20.6µM	0	0	0	14.6µM
CC1=C(C(=O)N(C(C)C)C(C)C)CC(CC(=O)NCc2ccco2)C(=O)N1CCCN1CCCC1=O (stereo not drawn)	0	0	0	?	0
CCN1CCN(C(=O)CN2C(=O)COc3ccc(S(=O)(=O)N4CCOCC4)cc32)CC1	0	0	0	0	0
COc1ccc(C2C(C(=O)Nc3cc(OC)c(OC)c(OC)c3)c3ccccc3C(=O)N2C)cc1 (stereo not drawn)	1.5µM	0	1.5µM	1.5µM	1.8µM
CCOC(=O)c1ccc(NC(=S)NC(=O)c2cncc(Br)c2)cc1	0	0	0	0	0
CC(Cc1nnc(SCC(=O)O)n1N)c1ccccc1 (stereo not drawn)	0	0	0	0	0
COc1cccc(/C=C/C(=O)OCC(=O)Nc2cccc(S(=O)(=O)N(C)C)c2)c1	0	0	0	0	0
C#CCN(C[C@@H]1[C@@H](OC(=O)NCC2CCCCC2)[C@@H](OC(=O)NCC2CCCCC2)Cn2c(=O)ccc(=O)n21)S(=O)(=O)c1ccc(C)cc1	2.9µM	-106	2.6µM	5.2µM	3.3µM
Cn1c(=O)c2c(ncn2Cc2ccc(Cl)c(Cl)c2)n(C)c1=O	23µM	0	0	0	12µM
CSc1nc(-c2ccc(Cl)cc2)nc(N)c1C#N	0	0	0	?	0
Cc1ccc(C)c(CN2CCC(CNC(=O)CCc3nnc4ccc(N5CCC(C)CC5)nn34)CC2)c1	?	?	0	0	?
Cc1cccc(/C=N/N(CCO)C2=NS(=O)(=O)c3ccccc32)c1	?	0	0	0	?
Cc1cccc(-n2c3nc(=O)n(C)c(=O)c-3cc3c(Cl)cccc32)c1C	0	-	-	-	0
CCOc1ccccc1NS(=O)(=O)c1cn(C)nc1C	0	0	0	0	0
CCOC(=O)N1CCC(N2Cc3cccc(C(=O)Nc4ccc(OC)c(OC)c4)c3C2=O)CC1	18µM	?	0	0	?
CCc1cnc2c(c1SCC(=O)c1ccc(Cl)cc1)c(=O)n(C)c(=O)n2C	13µM	-	-	-	21µM
CCCCC1=NN(C(=O)c2ccco2)C(O)(C(F)(F)F)C1 (stereo not drawn)	0.52µM	0	?	0	0.52µM
O=C1OCC(CO)(CO)N=C1NNc1ccccc1Cl	0	0	0	10µM	0
COCCOC1CCN(Cc2cn(Cc3ccccc3)nc2-c2cc3ccccc3o2)CC1	?	0	0	0	16µM
